# Only some compounds are listed: those with a hit (about 2.2% of all), similar ones and a draw of the others.
# VACV Venus inh – vaccinia inhibition (Venus reporter); Vaccinia virus Venus reporter expression, fluorescence; Potency, µM (doses to about 36.5 µM), for the others: top-dose activity change, negative = inhibition, actives largely listed as inhibitors; actives 0.46% (n = 330,000); calls by dose curve; tested in A549 cells; further: nearly all actives have a fitted effect of over 30% in size
# FMDV inh – antivirals against foot and mouth disease virus; AID 1159524; Potency, µM (titrated, usually from 57.9 µM), without a hit: top-dose activity change, negative = inhibition, hits mostly inhibitors; actives 1.2% (n = 410,000); FMDV antiviral cell-based qHTS; calls by dose curve; tested in HEK293T cells; further: read-out not given here; nearly all actives have a fitted effect of over 45% in size
# FBPA Giardia inh – inhibitors of Giardia lamblia fructose-1,6-bisphosphate aldolase. A8B2U2. purified Giardia FBPA. Potency, µM (doses to about 59.6 µM), without a hit: at the top dose activity, negative = inhibition, actives largely listed as inhibitors. actives 0.71% (n = 290,000). AID 2451; active means well fitted inhibition curve with a large enough effect; inconclusive means small, poorly fitted or top-dose-only effect, or effect the other way; further: nearly all actives have a fitted effect of over 55% in size
# Target sequence (A8B2U2 whole entry, looked up): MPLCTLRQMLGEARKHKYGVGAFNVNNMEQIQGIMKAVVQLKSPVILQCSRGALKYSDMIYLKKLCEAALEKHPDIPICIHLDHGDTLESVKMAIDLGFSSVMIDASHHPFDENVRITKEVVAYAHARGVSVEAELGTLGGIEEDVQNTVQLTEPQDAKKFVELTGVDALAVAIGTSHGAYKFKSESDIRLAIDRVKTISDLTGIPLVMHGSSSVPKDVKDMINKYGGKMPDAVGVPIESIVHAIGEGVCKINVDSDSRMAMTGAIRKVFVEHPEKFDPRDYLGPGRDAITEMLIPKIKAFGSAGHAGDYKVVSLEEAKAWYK
#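 40 nM FBPA preincubated 10 min at RT with compound (up to 57.5 uM final), then substrate plus GAPDH/TPI/NAD/arsenate coupling and diaphorase/resazurin added. Fluorescence read after 20 min at RT, 525/598 nm.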
# VACV mCherry inh – vaccinia inhibition (mCherry reporter) | Potency, µM (series often up to 36.5 µM), inactives show at the top dose activity change, negative = inhibition, usual class: inhibitors | actives 0.63% (n = 310,000) | Vaccinia virus mCherry reporter infection, fluorescence; calls by dose curve; tested in A549 cells; further: nearly all actives have a fitted effect of over 35% in size
# The depositor's hits bear a star; i = inactive; ? = inconclusive; nt = not tested or not shown; [ ] = dose if it differs, or a comment. On the % scale 0 is the no-effect control and ±100 the full control effect; potency means the concentration at half of the fitted maximal effect.
SMILES,VACV Venus inh,FMDV inh,FBPA Giardia inh,VACV mCherry inh
CO[C@H]1[C@@H](OC(N)=O)[C@H](O)[C@@H](Oc2ccc3c(O)c(NC(=O)c4ccc(O)c(CC=C(C)C)c4)c(=O)oc3c2C)OC1(C)C,nt,nt,7.4%[21.7 µM],nt
C[n+]1c(/C=C/c2ccc(N)cc2)sc2ccccc21,16.4%,nt,nt,-12.4%
COc1ccc(Nc2nc(N3CCCCC3)c3ccccc3n2)cc1,?,25.1µM*,0.8%,?
Cc1nc2ccccc2c(=O)n1/N=C/c1c(O)ccc2ccccc12,?,-26.7%,-20.8%,12.6µM*
Cc1cccc(CNC(=O)c2cnn(-c3ncc4c(n3)-c3ccccc3CC4)c2C2CC2)n1,?,3.6%,nt,?
COc1cc2c(cc1NC(=O)c1ccc(C(C)(C)C)cc1)CCCC2,5.0%,-10.5%,-6.7%[12.9 µM],10µM*
C(=Cc1cnc2ccccc2n1)c1ccc2c(c1)OCO2,-24.7%,1.78µM*,nt,?
O=C(Nc1cccc(NC(=O)c2cccs2)c1)c1ccc([N+](=O)[O-])o1,?,-21.6%,-13.5%,?
COC(=O)c1c(-c2ccccc2)csc1NC(=O)c1c(-c2ccccc2)noc1C,18.7%,?,-0.4%,6.31µM*
CC1Cc2cc(-c3csc(NC(=O)Cc4cccs4)n3)ccc2N1S(C)(=O)=O (stereo not drawn),?,5.62µM*,-8.2%,?
CC(C)(CO)NC(=O)c1cnn(-c2nccc(-c3ccc4c(c3)OCO4)n2)c1C1CC1,-18.7%,29.3%,nt,-22.6%
Oc1cc(-c2nc3ccccc3s2)cc2c1OCCN(Cc1cccn1-c1ccccn1)C2,-15.4%,15.8%,nt,-15.3%
COc1ccc(OC)c(CCNC(=O)c2cc3cccc4c3n2CCS4)c1,-4.9%,4.47µM*,nt,-6.6%
COC(=O)C1Cc2ccccc2CN1C(=O)CCl (stereo not drawn),?,22.4µM*,-12.6%,-24.6%
O=C(Nc1ccccc1Sc1ccccc1)c1cnn2c1NC(=C1CC1)C=C2C(F)F,-20.3%,nt,nt,-13.6%
COc1cccc2sc3ccc(C#CC4(O)CCCCC4)cc3c(=O)c12,-25.9%,-5.3%,-20.5%,-6.5%
O=C(NCCc1ccccn1)C1CC12CCN(C(=O)c1c(F)cccc1Cl)CC2 (stereo not drawn),-4.5%,5.2%,nt,0.9%
O=C1OC(c2cc(I)c(O)c(I)c2)(c2cc(I)c(O)c(I)c2)c2ccccc21,nt,nt,-11.4%,nt
CC(C)CC(=O)/C=C/n1c(=S)oc2ccccc21,-3.0%,?,-7.4%,-11.1%
Cc1ccc(S(=O)(=O)N2CCN(c3nc(-c4ccc(CN5CCOCC5)s4)nc4ccccc34)CC2)cc1,-11.6%,nt,nt,-1.1%
COc1ccccc1N1CC(O)=C(c2nc3ccccc3c(=O)[nH]2)C1=N,?,nt,-21.8%,5.62µM*
O=C(NCc1nnc2n1CCN(Cc1ccc(C(F)(F)F)cc1)CC2)c1ccccn1,3.9%,-16.9%,nt,-5.3%
COc1ccc(C(=O)NCC2Cc3cccc(-c4cncnc4)c3O2)c(OC)c1OC (stereo not drawn),-18.2%,?,nt,-23.8%
FC(F)(F)c1ccc2c(c1)N(CCCN1CCN(CCCl)CC1)c1ccccc1S2,?,11.2µM*,-23.2%,nt
Cc1ccc(Cl)cc1N1CCN(C(=O)CN(c2ccccc2)S(=O)(=O)N(C)C)CC1,-18.0%,20µM*,-15.7%,-25.1%
SMILES,VACV Venus inh,FMDV inh,FBPA Giardia inh,VACV mCherry inh
CC1OC(Oc2c(-c3cc(O)c(O)c(O)c3)oc3cc(O)cc(O)c3c2=O)C(O)C(O)C1O (stereo not drawn),-0.6%,-18.1%,9.98µM*,-0.5%
O=C(C1CCC(Cn2c(=S)[nH]c3ccccc3c2=O)CC1)N1CCN(c2ccccn2)CC1 (stereo not drawn),-9.0%,22.4µM*,0.3%,-10.5%
C[C@]12CCC3C(CCC4=CC(O)CC[C@@]43/C=N/O)C1(O)CCC2C1=CC(=O)OC1 (stereo partly drawn),0.316µM*,-17.1%,3.0%,?
COC(=O)c1nn(-c2ccc(OC)cc2)c(=O)cc1O,4.3%,-4.9%,?,-3.8%
COc1ccc(NC(=O)Nc2ccc(Cc3ccncc3)cc2)cc1OC,-25.1%,22.4µM*,3.3%,?
CC(C)(C)c1cc(CSC(=S)NC2CCS(=O)(=O)C2)c(Br)c(C(C)(C)C)c1 (stereo not drawn),-5.6%,15.8µM*,-6.1%,-14.3%
Nc1c2c(nc3sc4c(c13)CCCC4)-c1ccccc1CC2,?,-42.0%,-11.2%,?
Clc1ccc2nc[nH]c2c1,-7.2%,nt,nt,i
C=CCNc1sc(C(=O)c2ccc(C)cc2)c(N)c1C#N,-13.6%,-18.0%,-1.0%,nt
CCOc1ccc(N2C(=O)c3[nH]nc(-c4ccc(OC)cc4)c3C2c2cccs2)cc1 (stereo not drawn),?,39.8µM*,nt,?
COc1cc(NC(=O)COc2cc(O)c3c(c2)OC(C)(C)CC3=O)cc(OC)c1OC,?,3.98µM*,10.8%,?
O=C(Nc1nnc(-c2ccc3c(c2)CCCC3)o1)c1ccccc1,?,13.7%,23.9%,10µM*
COC(=O)[C@H](Cc1ccccc1)NC(=O)N1Cc2ccccc2C[C@H]1C(=O)OC,nt,-1.0%,-5.0%,nt
Cc1oc(-c2ccc(Cl)cc2)nc1CN1CCCC(C(=O)N2CCOCC2)C1 (stereo not drawn),nt,?,7.4%,nt
CCOC(=O)c1ccc(N2C(=O)c3n[nH]c(-c4cccs4)c3C2c2cccc(OC)c2)cc1 (stereo not drawn),-13.9%,?,nt,-9.5%
CCCCCN1C(=O)c2cc(OC)ccc2[C@@]2(C(=O)OCC)Cc3cc(Cl)ccc3[C@@H]12,?,7.94µM*,nt,?
O=C(NCCCc1cnc[nH]1)NCCCN(Cc1ccc(Cl)cc1)c1ccc(Br)cn1,-15.8%,nt,nt,-6.9%
Nc1cc(-c2ccccc2)nn1S(=O)(=O)c1ccc(F)cc1,?,?,-6.9%,10µM*
CCOC(=O)c1sc(=S)n(-c2ccc(OC)cc2)c1C,-7.5%,-13.8%,-0.2%,i
COc1ccc(C(c2c(C)[nH]n(C(N)=S)c2=O)C(C#N)C#N)cc1 (stereo not drawn),-6.4%,25.1µM*,15.4%,-14.4%
Cc1cc(N2CCN(C)CC2)n2nc(-c3ccc(Cl)cc3)nc2n1,?,-11.6%,0.1%,7.94µM*
Cc1cc(O)ccc1Nc1nc(-c2cccs2)cs1,?,-52.7%,-2.0%,?
O=C(c1ccc(Cl)cc1)N1CCCCC(Sc2nnc(-c3ccc4c(c3)OCO4)o2)C1=O (stereo not drawn),nt,10µM*,-1.0%,nt
O=C1c2ccccc2NC(c2ccccc2OCc2ccccc2)N1Cc1ccco1 (stereo not drawn),-6.4%,nt,nt,6.3%
CC(=O)N[C@@H](C)C(=O)NCC1Cc2cc(C)cc(-c3cnccn3)c2O1 (stereo partly drawn),3.7%,-10.1%,nt,-7.2%
SMILES,VACV Venus inh,FMDV inh,FBPA Giardia inh,VACV mCherry inh
COc1ccc(CNC(=O)Cn2ncn3nc(-c4cccs4)cc3c2=O)cc1,-10.0%,-3.6%,nt,-6.3%
Cc1ccc(Cl)cc1N1CCN(C(=O)C2CCN(Cc3nc(-c4ccc(Cl)cc4)oc3C)CC2)CC1,-23.6%,?,nt,?
COc1cc(/C=C2\SC(=O)NC2=O)ccc1Oc1ccc([N+](=O)[O-])cc1[N+](=O)[O-],-5.0%,-3.4%,-2.8%,-24.3%
CC(C)Cc1ccc(CN2CCCC(NC(=O)CCN3CCCCC3=O)C2)cc1 (stereo not drawn),nt,-8.4%,13.1%,nt
COc1ccc(-c2cc3nc(C)c(CCC(=O)N4CCN(c5cc(C)ccc5C)CC4)c(C)n3n2)c(OC)c1,?,28.2µM*,nt,?
COc1c2ccoc2nc2c(OC)c(O[C@@H]3O[C@H](C)[C@@H](O)[C@@H](O)[C@H]3O)ccc12,nt,-14.1%,-0.3%,nt
COc1cc2c(cc1NC(=O)CN1C(=O)NC3(CCc4ccccc43)C1=O)oc1ccccc12 (stereo not drawn),?,0.0%,-8.0%,10µM*
O=S(=O)(CCN1CCOCC1)c1ccc(Oc2ccc(S(=O)(=O)CCN3CCOCC3)cc2)cc1,2.24µM*,?,9.0%,?
Cc1ccc(NS(=O)(=O)c2cc(Br)cc3c2N(C(=O)C2CC2)CC3)cc1C,?,-51.4%,nt,?
